In the library only some 18% were active in any assay of this set; here they are far more common.
DT40 TDP1 CPT: DT40-hTDP1 cell growth loss with CPT. Potency, µM (doses to about 46.2 µM), for inactives: at the highest dose activity change, negative = growth inhibition, actives largely listed as inhibitors. hit rate 12% among 420,000. chicken DT40 Tdp1-/-;hTDP1 cells + 20 nM CPT, ATP luminescence, 48 h. AID 686979; also: potency is read from the fitted curve at half-maximal effect; nearly all actives have a fitted effect of over 55% in size
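Chicken DT40 Tdp1-/- cells complemented with human TDP1, 400 cells/well, exposed to compounds plus 20 nM camptothecin for at least 48 h at 37 C; viability read as ATP content by CellTiter-Glo luminescence.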
Gal4-VP16 FLuc: counter-screen for ROR gamma inhibitors: Gal4-VP16 reporter; Potency, µM (series often up to 53.6 µM), inactives show at the top dose activity, negative = inhibition, actives largely listed as inhibitors; AID 2546; hit rate 3.5% among 310,000; Drosophila S2 Gal4-VP16 UAS-luciferase, luminescence, 20 h;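 also: Gal4-VP16 expression switched on by copper sulfate through the metallothionein promoter; potency is read from the fitted curve at half-maximal effect; nearly all actives have a fitted effect of over 50% in size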
IL1B secr inh: inhibitors of inflammasome signaling (IL-1 beta secretion). THP-1 LPS/ATP IL-1B secretion, AlphaLISA, 16 h; stronger effect = lower value. activity change, % at 57.5 µM. hit rate 4.7% among 360,000; in the data active = activity change below about -50%; inconclusive = mostly about -30% to -49%
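Secreted IL-1B measured by AlphaLISA bead assay after 16 h compound exposure of THP-1 cells; compounds (final up to 57.5 uM) added 1 h before LPS (250 ng/mL) and ATP (1.25 mM) stimulation; lower signal means less secretion.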
TDP1 cell noCPT: qHTS for Inhibitors of human tyrosyl-DNA phosphodiesterase 1 (TDP1): qHTS in cells in absence of CPT | hit rate 15% among 420,000 | Potency, µM (doses to about 46.2 µM), without a hit: at the highest dose activity change, negative = growth inhibition, hits mostly inhibitors | AID 686978, 2013 | DT40 Tdp1-/- hTDP1 cells, no CPT, ATP luminescence, 48 h; also: potency is read from the fitted curve at half-maximal effect; nearly all actives have a fitted effect of over 55% in size
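Compound effects on proliferation are scored in DT40 Tdp1-/-;hTDP1 cells in the absence of CPT. ATP levels (CellTiter-Glo luminescence) are recorded after a ≥48 hr, 37 °C incubation.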
LDHA inh: blocks human lactate dehydrogenase A; P00338; activity change, % (values are at about 110 or 230 µM); purified LDHA, NADH/diaphorase-resazurin fluorescence; stronger effect = lower value; hit rate 0.15% among 480,000; in the data active = activity change below about -30%; inconclusive = mostly about -25% to -30%;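 also: plate controls were DMSO wells for no effect and wells without enzyme for full effect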
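Human LDH5 at 2 nM final in Tris HCl pH 7.4 with 0.06 mM NADH and 0.2 mM pyruvate, reacted 5 minutes at room temperature. Remaining NADH coupled via diaphorase/resazurin; resorufin fluorescence read at 0 and 20 minutes, normalized to enzyme-free and DMSO wells.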
RORg inh: blocks mouse ROR gamma transcriptional activity | P51450 | Drosophila S2 Gal4-RORgamma UAS-luciferase reporter, 20 h | Potency, µM (doses to about 53.6 µM), for the others: top-dose activity change, negative = inhibition, hits mostly inhibitors | hit rate 5.4% among 310,000 | AID 2551; also: potency is read from the fitted curve at half-maximal effect; nearly all actives have a fitted effect of over 60% in size
Target sequence (P51450 whole entry, looked up, the tested form may be a part): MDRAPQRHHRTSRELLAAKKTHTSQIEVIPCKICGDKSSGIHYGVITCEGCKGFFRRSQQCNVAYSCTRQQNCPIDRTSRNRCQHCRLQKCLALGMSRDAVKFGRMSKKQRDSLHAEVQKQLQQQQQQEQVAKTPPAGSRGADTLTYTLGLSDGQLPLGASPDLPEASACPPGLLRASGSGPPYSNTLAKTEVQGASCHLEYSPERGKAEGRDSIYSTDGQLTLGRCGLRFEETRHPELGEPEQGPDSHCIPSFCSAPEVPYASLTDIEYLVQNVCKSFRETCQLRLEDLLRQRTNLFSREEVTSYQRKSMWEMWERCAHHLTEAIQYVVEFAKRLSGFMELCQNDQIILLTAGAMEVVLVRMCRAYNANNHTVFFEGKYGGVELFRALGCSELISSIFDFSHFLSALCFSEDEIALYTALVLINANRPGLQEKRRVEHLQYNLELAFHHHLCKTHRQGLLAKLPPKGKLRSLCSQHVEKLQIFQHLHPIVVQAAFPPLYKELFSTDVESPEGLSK
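Stable Schneider cell line, Gal4 DNA-binding domain fused to ROR gamma, UAS-luciferase. Cmpd 1 hr RT → CuSO4 700 uM final → 20 hr RT → luciferase reagent 10 min → luminescence.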
Numbers without * were called inactive; ? = inconclusive; / = no result shown; [ ] = remark or other dose. Unless noted, calls follow the shape of the dose curve; as a rule, active = well fitted curve in the direction sought with a large enough effect; inconclusive = small, poorly fitted or top-dose-only effect, or another doubt; inactive = no such curve, though single readings can be large; an effect the other way counts as inactive or inconclusive. Unless noted, % is scaled to controls: 0 for no effect and ±100 for the full control effect.

SMILES	DT40 TDP1 CPT	Gal4-VP16 FLuc	IL1B secr inh	TDP1 cell noCPT	LDHA inh	RORg inh
CC(=O)Nc1cccc(C(C)NC(=O)Nc2cc(Cl)c(Cl)cc2Cl)c1 (configuration not stated)	/	/	/	/	-10	/
CCc1ccc(C2NC(=S)NC3=C2C(=O)N(c2ccccc2OC)C(c2ccc(CC)cc2)N3)cc1 (configuration not stated)	16µM*	2%	-79*	18µM*	-2	?
CCc1ccc(-c2cc(C(=O)N/N=C/c3ccco3)[nH]n2)cc1	-22%	2%[10 µM]	-10	?	-3	20µM*
CCOC(=O)c1cnc2c(Cl)c(Cl)ccc2c1N1CCN(C)CC1	-22%	-6%	-50*	-18%	-7	-15%
O=C(NC(=S)Nc1ccc(CN2CCOCC2)cc1)c1ccc(-c2cccc(Cl)c2)o1	16µM*	14µM*	?	7.3µM*	-5	3.2µM*
CCOc1cccc2c1OC(c1cc(OC)c(OC)c(OC)c1)N1N=C(c3ccc(C)o3)CC21 (configuration not stated)	?	?	?	26µM*	17	?
N#Cc1cnn(-c2ccc(NC(=O)c3ccc4[nH]c5c(c4c3)CCCC5)cc2)c1N	/	/	/	/	11	/
C#CCN1CCCCC1C(=O)NCCc1ccccc1 (configuration not stated)	/	/	/	/	0	/
c1cc2cc(CNc3nc(NCC4CC4)nc4ccsc34)ccc2o1	16µM*	/	-78*	?	-2	/
O=C1CCCCCCCC(=O)OCCCCCCO1	/	/	/	/	-11	/
CCCCN(CC)CCNC(=O)Cn1cc2c(n1)-c1c(oc(C(=O)N3CCCC3)c1C)CC2	-12%	?	-4	?	4	16µM*
Cc1ccc(NC2CC(=O)N(CCc3ccccc3)C2=O)cc1 (configuration not stated)	?	-11%	-2	-21%	2	4µM*
CCCCC(=O)NC1(C(F)(F)F)C(=O)N(Cc2ccccc2)C(C)=C1C(=O)OC (configuration not stated)	/	/	/	/	-11	/
O=c1oc(Nc2cccc(F)c2)nc2ccccc12	?	-16%	13	?	-2	-39%
CC(OC(=O)c1ccc2ncsc2c1)C(=O)NCc1ccccc1 (configuration not stated)	/	3%	/	/	/	?
CN(C)S(=O)(=O)c1cccc(-c2nn(-c3ccccc3)cc2/C=C(/C#N)C(=O)NCc2ccco2)c1	18µM*	-1%	-25	?	-4	12%
Cn1cc(/C=C/c2ccc3ccccc3n2)c2ccccc21	11µM*	/	/	10µM*	/	/
CCCNC(=O)c1cc(-c2ccc(OC)cc2OC)nc2ccccc12	/	/	/	/	3	/
O=C(OCCOc1ccccc1)c1ccc2nccnc2c1	/	/	/	/	7	/
Cc1noc(C)c1CCC(=O)NC1CCCN(Cc2ccc(CC(C)C)cc2)C1 (configuration not stated)	18µM*	-2%	-21	15µM*	0	8%
Cc1ccccc1NC(=O)CSc1nnc(-c2ccco2)c(-c2ccco2)n1	?	-2%	-30	?	13	18%
Cc1ccc(-c2cc(C(F)F)n3ncc(C(=O)Nc4c(C)nn(Cc5c(Cl)cccc5Cl)c4C)c3n2)cc1	10µM*	0%	-7	15µM*	-11	-8%
O=C(Nc1ccccc1)C1=C(c2ccccc2)S(=O)(=O)CCS1(=O)=O	0.058µM*	2.2µM*	-95*	0.026µM*	4	0.89µM*
O=C(Nc1ccc(N2CCOCC2)c(Cl)c1)c1cccc(F)c1	-25%	?	-54*	?	-5	-11%
COc1ccc(OC)c(/C=N/Nc2cc(C)nc(N3CCOCC3)n2)c1	?	-8%	11	16µM*	-1	3%
SMILES	DT40 TDP1 CPT	Gal4-VP16 FLuc	IL1B secr inh	TDP1 cell noCPT	LDHA inh	RORg inh
Cc1ccc(O)c(C(=O)/C=C/c2ccccc2Cl)c1	/	/	/	/	-6	/
COC(=O)c1cc(-c2ccc(S(=O)(=O)N3CCCCC3)cc2)c(C(F)(F)F)s1	?	-11%	9	23µM*	2	?
O=C(Nc1nc2ccccc2[nH]1)c1ccc(Br)o1	?	?	15	15µM*	-1	7.1µM*
O=C(CNC(=O)c1ccccc1)N/N=C/c1ccc([N+](=O)[O-])s1	?	-18%	?	?	0	3%
Clc1cccc(-c2nc3nc4ccccc4nc3n2Cc2ccccc2)c1	?	-15%	-11	?	-1	-8%
CC(=O)Nc1ccc2nc(-c3cccc(C)c3)oc2c1	/	/	/	/	2	/
Cc1ccc(-c2csc3ncnc(N4CCN(S(=O)(=O)c5cccs5)CC4)c23)cc1	?	/	29	21µM*	-7	/
Cc1nn(-c2ccccc2Cl)c(Cl)c1/C=N/Nc1nc2ccccc2s1	?	0.32µM*	12	12µM*	-2	1µM*
CC(=O)Nc1ccc(N2C(=O)CC(Sc3nc(C)cc(C)n3)C2=O)cc1 (configuration not stated)	3%	3%	23	7%	0	-7%
COc1ccc(-c2cn[nH]c2-c2ccc(O)cc2O)cc1OC	-2%	-3%	12	?	11	-3%
C/C(=N/Nc1ccc(F)cc1)c1ccc(Cl)s1	-2%	14%	7	0%	-2	16%
CCCN(CCC)Cc1c(C(=O)N/N=C/C(C)=C\c2ccco2)nnn1-c1nonc1N	21µM*	?	-60*	16µM*	13	?
CCOC(=O)C1CCN(c2ncnc3c2oc2ccc(Cl)cc23)CC1	?	1%	41	?	-5	32%
COc1cc(OC)cc(C(=O)NC(=S)Nc2cc3oc4ccccc4c3cc2OC)c1	-16%	?	9	9%	-4	1.4µM*
S=C(NN=Cc1ccc2c(c1)OCO2)NN=Cc1ccc2c(c1)OCO2	23µM*	/	3	23µM*	-2	/
O=C(Cn1cc(SCc2cccc(Cl)c2)c2ccccc21)N1CCCCCC1	?	/	/	?	5	/
O=C(CSc1nnnn1-c1ccccc1)c1ccc(Cl)s1	/	/	/	/	10	/
CC1Sc2ccc(S(=O)(=O)CCC(=O)N(C)Cc3ccco3)cc2NC1=O (configuration not stated)	?	7%	44	?	-2	5%
FC(F)(F)c1cccc(NC(=S)N2CCN(c3ccccc3)CC2)c1	-26%	0%	11	?	-3	?
Cc1ccc2cccc(NC(=O)c3ccc(C)c(C)c3)c2n1	/	/	/	/	2	/
O=C(c1ccccc1)c1ccc(OCC(O)CNCc2cccc(Cl)c2)cc1 (configuration not stated)	?	-9%	-82*	?	-11	-9%
O=[N+]([O-])c1cc(N=Nc2ccc3ccccc3c2)ccc1O	18µM*	-28%	2	?	-5	4%[1.91 µM]
CCc1ccc2nc(Nc3nc(COC)cc(=O)[nH]3)nc(C)c2c1	9.2µM*	-11%	?	23µM*	-8	-23%
CC(=O)c1ccc(NC(=O)c2cccc3c2ccn3C)cc1	/	/	/	/	-11	/
COc1cccc(NC(=O)CN(C)C(=O)CCCc2nc3ccccc3c(=O)[nH]2)c1	-24%	/	13	17%	-1	/
CC(O)CNc1nc(-c2cccnc2)nc2ccccc12 (configuration not stated)	/	/	/	/	5	/
